# Source: the supplement of paper PMC10933113
# Counter-ions that a name gives are not always drawn. ± gives the uncertainty stated by the source.
# Tested on: THP-1
# Assay: CD54 surface expression induction over DMSO control (% over DMSO); higher = stronger dendritic cell activation
# Settings: exposure time: 24 h
# Method: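 hCLAT-like CD54 and CD86 surface expression on THP1 cells after 24 h exposure at a single concentration (highest non-cytotoxic concentration, or 100-200 µM if not cytotoxic). Flow cytometry (iQue) was run on 5,000 live cells.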
row,SMILES,CD54 surface expression induction
1,"CN(C)c1ccc(N(C)C)cc1 [*N,N,N',N'-Tetramethyl-p-phenylenediamine] (200 µM)",91.8 ± 6
2,"c1ccc(Nc2ccc(Nc3ccccc3)cc2)cc1 [N,N'-Diphenyl-p-phenylenediamine] (200 µM)",-11.2 ± 11
3,CC(C)Nc1ccc(Nc2ccccc2)cc1 [N-Isopropyl-N'-phenyl-p-phenylenediamine] (10 µM),46.7 ± 2.8
4,N#CCC#N [Propanedinitrile] (199 µM),-2.75 ± 3
5,"Nc1ccc(N)cc1 [1,4-Benzenediamine] (10 µM)",30.8
6,OCc1ccco1 [Furfuryl alcohol] (201 µM),0.62 ± 1.6
7,"Nc1ccc([N+](=O)[O-])cc1N [4-Nitro-1,2-phenylenediamine] (100 µM)",7.46 ± 2
8,C[C@@H]1O[C@@H](O[C@H]2C[C@@H](O)[C@]3(CO)[C@H]4[C@H](O)C[C@]5(C)[C@@H](C6=CC(=O)OC6)CC[C@]5(O)[C@@H]4CC[C@]3(O)C2)[C@H](O)[C@H](O)[C@H]1O [Ouabain] (10 µM),21.9 ± 10
9,CN(C)S(=O)(=O)N(SC(F)(Cl)Cl)c1ccccc1 [Dichlofluanid] (10 µM),35.6 ± 3.1
10,O=[N+]([O-])c1ccc(Oc2ccc(C(F)(F)F)cc2[N+](=O)[O-])cc1 [Fluorodifen] (10 µM),-6.85 ± 4.5
11,CCOP(=S)(OCC)SC(CCl)N1C(=O)c2ccccc2C1=O (stereo not given) [Dialifor] (100 µM),-4.61 ± 27
12,"O=[N+]([O-])c1cc([N+](=O)[O-])c2ccccc2c1 [1,3-Dinitronaphthalene] (200 µM)",3.83 ± 2.5
13,Fc1ccc(Oc2ccnc3cc(Cl)cc(Cl)c23)cc1 [Quinoxyfen] (200 µM),-12.7 ± 1
14,CC(C)OC(=S)S [Proxan-sodium] (10 µM),-6.19 ± 3
15,CCNc1nc(NC(C)(C)C)nc(SC)n1 [Terbutryn] (100 µM),1.12 ± 1.2
16,c1ccc2c(c1)OCC(C1=NCCN1)O2 (stereo not given) [Idazoxan] (10 µM),-6.12 ± 5.1
17,Cc1cc(C2CC2)nc(Nc2ccccc2)n1 [Cyprodinil] (200 µM),2.24 ± 3.2
18,C=CC(=O)OCC(COC(=O)C=C)(COC(=O)C=C)COC(=O)C=C [Pentaerythritol tetraacrylate] (10 µM),1.03 ± 1.9
19,O=C(O)c1ccccc1C(=O)Nc1cccc2ccccc12 [Naptalam*] (200 µM),183 ± 32
20,COP(=S)(OC)Oc1nc(Cl)c(Cl)cc1Cl [Chlorpyrifos-methyl] (200 µM),20.5 ± 8.1

row,SMILES,CD54 surface expression induction
1,S=C=NCc1ccccc1 (10 µM),10.5 ± 7.8
2,Cc1ccc2c(c1N)C(=O)c1ccccc1C2=O [1-Amino-2-methylanthraquinone] (100 µM),131 ± 21
3,CCOP(=S)(OCC)Oc1cnc2ccccc2n1 [Quinalphos] (200 µM),-1.41 ± 9
4,COc1ccc(O)c(C(C)(C)C)c1 [2-tert-Butyl-4-methoxyphenol] (200 µM),0.6 ± 0.57
5,CCCOC/C(=N\c1ccc(Cl)cc1C(F)(F)F)n1ccnc1 [Triflumizole] (10 µM),-3.38 ± 6.6
6,O=[N+]([O-])c1c(Cl)c(Cl)c(Cl)c(Cl)c1Cl [Pentachloronitrobenzene] (100 µM),14.3 ± 4.8
7,CS/C(C)=N\OC(=O)N(C)SN(C)C(=O)O/N=C(\C)SC [Thiodicarb] (10 µM),-6.62 ± 5
8,"Nc1ccc(Cl)cc1Cl [2,4-Dichloroaniline] (200 µM)",-7.56 ± 1.5
9,COc1ccc(C(c2ccc(OC)cc2)C(Cl)(Cl)Cl)cc1 [Methoxychlor] (200 µM),27.4 ± 9.6
10,N#C/C=C/C#N [Fumaronitrile] (10 µM),-10.2 ± 27
11,"O=[N+]([O-])c1cc(C(F)(F)F)c(Cl)c([N+](=O)[O-])c1Cl [2,4-Dichloro-1,3-dinitro-5-(trifluoromethyl)benzene] (10 µM)",4.56 ± 5.6
12,COP(=O)(OC)OC(Br)C(Cl)(Cl)Br (stereo not given) [Naled] (100 µM),3.64 ± 4.3
13,Nc1cc(Cl)ccc1O [2-Amino-4-chlorophenol] (200 µM),89.8 ± 6.4
14,O=C(N/N=C/c1ccc([N+](=O)[O-])o1)c1cc([N+](=O)[O-])cc([N+](=O)[O-])c1O [Nifursol] (200 µM),24.5 ± 8
15,CCOCN(C(=O)CCl)c1c(C)cccc1CC [Acetochlor] (10 µM),104 ± 21
16,"c1ccc(-c2cccc(-c3ccccc3)c2)cc1 [1,1':3',1''-Terphenyl] (200 µM)",-8.04 ± 5.3
17,O=C1OC(CCN2CCCCC2)OC1(c1ccccc1)c1ccccc1 (stereo not given) [Pipoxolan hydrochloride] (100 µM),78.1 ± 22
18,[CH3][Hg][Cl] [Methyl mercuric (II) chloride] (10 µM),36.6 ± 5.5
19,COc1ccccc1N [2-Methoxyaniline hydrochloride] (100 µM),2.44 ± 0.25
20,[Cl][Cd][Cl] [Cadmium II chloride] (200 µM),50.2 ± 4.8
